Experimental data: PubChem BioAssay (NCI)
Several values for one entry are separate records, joined by “and”; a condition that tells them apart may be missing. Identical values can stand only once. The panel holds about 79,000 compounds, 15% with a hit somewhere; the sample as a whole holds those more often. Some compounds were tested as several samples or in several runs, with calls that do not always agree. Activity calls are given as the source filed them. Rule as the data show it: active = growth inhibition above about 70%; inactive = the rest.

Experiments:
[1] = NCI Yeast Anticancer Drug Screen. Data for the rad50EPP+ strain (AID 151);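 also: 0% = growth of vehicle-treated control cultures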; conditions: S. cerevisiae rad50 mutant strain, stronger effect = higher value
Procedure, shortened: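 Genetically defined yeast (rad50EPP+, DNA damage repair alteration) is grown with compound, and inhibition of growth is expressed relative to vehicle-treated controls.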

[2] = NCI Yeast Anticancer Drug Screen. Data for the mgt1 strain (AID 153); conditions: S. cerevisiae mgt1 mutant growth inhibition, stronger effect = higher value
Procedure, shortened: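 In the mgt1 strain, test compounds were added and growth inhibition was determined relative to vehicle-treated controls.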

[3] = NCI Yeast Anticancer Drug Screen. Data for the rad50 strain (AID 155);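 also: 0% = growth of vehicle-only cultures of the same strain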; conditions: S. cerevisiae rad50 strain growth inhibition, stronger effect = higher value
Procedure, shortened: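 DNA repair mutant yeast, compound exposure, growth read-out; inhibition is taken relative to vehicle.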

[4] = NCI Yeast Anticancer Drug Screen. Data for the mec2-1 strain (AID 157); conditions: S. cerevisiae mec2-1 strain, stronger effect = higher value
Procedure, shortened: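 Each compound was tested on mec2-1 yeast, a strain altered in DNA damage repair or cell cycle control. Growth inhibition is reported relative to vehicle.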

[5] = NCI Yeast Anticancer Drug Screen. Data for the rad14 strain (AID 159);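 also: 0% = growth of vehicle-treated control cultures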; conditions: S. cerevisiae rad14 strain growth inhibition, stronger effect = higher value
Procedure, shortened: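 DNA repair-defective yeast, compound-exposed; % growth inhibition derived by comparison with vehicle-treated controls.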

[6] = NCI Yeast Anticancer Drug Screen. Data for the sgs1 mgt1 strain (AID 161);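 also: 0% = growth of cultures given vehicle only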; conditions: S. cerevisiae sgs1 mgt1 strain, stronger effect = higher value
Procedure, shortened: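 Genetically altered yeast, compound exposure, growth inhibition relative to vehicle.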

[7] = NCI Yeast Anticancer Drug Screen. Data for the CLN2oe strain (AID 163);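 also: 0% = growth of vehicle-only control cultures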; conditions: S. cerevisiae CLN2oe strain, stronger effect = higher value
Procedure, shortened: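 First, the altered yeast strain was treated with each compound; second, its growth was measured; finally, inhibition was derived by comparison with vehicle controls.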

[8] = NCI Yeast Anticancer Drug Screen. Data for the cln2 rad14 strain (AID 165);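 also: 0% = growth equal to vehicle treated cultures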; conditions: S. cerevisiae cln2 rad14 strain, stronger effect = higher value
Procedure, shortened: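 Test compounds were added to cln2 rad14 yeast cultures; inhibition of growth was then determined by comparison with vehicle treatment.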

[9] = NCI Yeast Anticancer Drug Screen. Data for the bub3 strain (AID 167); conditions: S. cerevisiae bub3 mutant strain, stronger effect = higher value
Procedure, shortened: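 In this screen, a yeast mutant lacking normal mitotic checkpoint function is challenged with compound. Relative growth versus vehicle gives the inhibition value.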

[10] = NCI Yeast Anticancer Drug Screen. Data for the wt2 strain (AID 169);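 also: 0% = growth of vehicle-treated yeast cultures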; conditions: S. cerevisiae wt2 strain growth inhibition, stronger effect = higher value
Procedure, shortened: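 The panel's yeast strains carry defined changes in DNA repair or cell cycle genes. Each strain is grown with compound, and growth loss is scored relative to vehicle.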

[11] = NCI Yeast Anticancer Drug Screen. Data for the mlh1 strain (AID 171);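 also: 0% = growth of vehicle-treated control cultures of the same strain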; conditions: S. cerevisiae mlh1 strain growth inhibition, stronger effect = higher value
Procedure, shortened: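 Inhibition values reflect reduced yeast growth in the presence of compound, referenced to vehicle controls, using a strain chosen for its alteration in DNA repair or cell cycle control.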

[12] = NCI Yeast Anticancer Drug Screen. Data for the sgs1 strain (AID 173);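 also: 0% = growth of vehicle-only control cultures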; conditions: S. cerevisiae sgs1 mutant, stronger effect = higher value
Procedure, shortened: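 Vehicle-treated cultures served as reference for growth inhibition of a yeast strain altered in DNA damage repair or cell cycle control after compound exposure.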

[13] = NCI Yeast Anticancer Drug Screen. Data for the mlh1 rad18 strain (AID 175); conditions: S. cerevisiae mlh1 rad18 strain growth inhibition, stronger effect = higher value
Procedure, shortened: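 Inhibition values reflect reduced growth of mutant yeast versus vehicle-treated controls following compound exposure; the mutations affect DNA damage repair.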

[14] = NCI Yeast Anticancer Drug Screen. Data for the rad18 strain (AID 177); conditions: S. cerevisiae rad18 mutant growth inhibition, stronger effect = higher value
Procedure, shortened: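 Steps: expose repair-mutant yeast to compound; measure growth; express as inhibition relative to vehicle control.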

[15] = at 5.0 µM (retest, dose inferred, filed as 0.5)
[16] = at 50.0 µM (retest, dose inferred, filed as 5.0)

Measured: growth inhibition

COC(=O)C1=C(C(=O)OC)SC2(S1)C(C(=O)OC)=C(C(=O)OC)Sc1c2ssc1=O
active: [2]; at 11.0 µM 88% | [2]; at 33.0 µM 99% | [2]; at 100.0 µM 92% | [3]; at 3.7 µM 73% | [3]; at 11.0 µM 93% | [3]; at 33.0 µM 98% | [3]; [16] 95% | [3]; at 50.0 µM 82.2% | [3]; at 100.0 µM 91% | [4]; at 11.0 µM 85% | [4]; at 33.0 µM 98% | [4]; [16] 95% | [4]; at 50.0 µM 86.2% | [4]; at 100.0 µM 88% | [5]; at 11.0 µM 80% | [5]; at 33.0 µM 99% | [5]; at 100.0 µM 92% | [6]; [16] 95% | [6]; at 50.0 µM 84.1% | [7]; at 11.0 µM 91% | [7]; at 33.0 µM 98% | [7]; at 100.0 µM 91% | [8]; [15] 70% | [8]; [16] 95% | [8]; at 50.0 µM 86.2% | [9]; at 11.0 µM 88% | [9]; at 33.0 µM 98% | [9]; [16] 94% | [9]; at 50.0 µM 78.8% | [9]; at 100.0 µM 91% | [10]; at 11.0 µM 99% | [10]; at 33.0 µM 96% | [10]; at 100.0 µM 89% | [11]; at 11.0 µM 88% | [11]; at 33.0 µM 99% | [11]; at 100.0 µM 92% | [12]; at 11.0 µM 87% | [12]; at 33.0 µM 99% | [12]; at 100.0 µM 93% | [13]; [16] 96% | [13]; at 50.0 µM 86.8% | [14]; at 11.0 µM 91% | [14]; at 33.0 µM 95% | [14]; at 100.0 µM 90%
inactive: [1]; at 1.2 µM 9% | [1]; at 3.7 µM 8% | [1]; at 11.0 µM 30% | [1]; at 33.0 µM 56% | [1]; at 100.0 µM 54% | [2]; at 1.2 µM 44% | [2]; at 3.7 µM 51% | [3]; at 1.2 µM 46% | [3]; [15] 13% | [4]; at 1.2 µM 16% | [4]; at 3.7 µM 17% | [4]; [15] 17% | [5]; at 1.2 µM 27% | [5]; at 3.7 µM 30% | [6]; [15] 26% | [7]; at 1.2 µM 14% | [7]; at 3.7 µM 26% | [9]; at 1.2 µM 23% | [9]; at 3.7 µM 32% | [9]; [15] 55% | [10]; at 1.2 µM 21% | [10]; at 3.7 µM 54% | [11]; at 1.2 µM 44% | [11]; at 3.7 µM 51% | [12]; at 1.2 µM 43% | [12]; at 3.7 µM 58% | [13]; [15] 26% | [14]; at 1.2 µM 30% | [14]; at 3.7 µM 55%

NC(N)=N/N=C1\C(=O)N(c2ccc(Cl)cc2)C(=O)C1C(=O)Nc1ccc(Cl)cc1 (stereo unspecified)
inactive: [3]; [15] 1% | [3]; [16] -2% | [3]; at 50.0 µM 54.6% | [4]; [15] 14% | [4]; [16] 17% | [4]; at 50.0 µM 46.1% | [6]; [15] 5% | [6]; [16] 11% | [8]; [15] 0% | [8]; [16] -3% | [8]; at 50.0 µM -8.8% | [9]; [15] 8% | [9]; [16] 19% | [9]; at 50.0 µM -7.75%
active: [6]; at 50.0 µM 76.1%

CCc1cc2c(cc1-c1csc(C/C(N)=N/O)n1)C(C)(C)CCC2(C)C
active: [3]; [16] 88% | [3]; at 50.0 µM 89.5% | [4]; [16] 92% | [4]; at 50.0 µM 90.7% | [6]; [16] 93% | [6]; at 50.0 µM 91.4% | [8]; [16] 96% | [8]; at 50.0 µM 89.7% | [9]; [16] 93% | [9]; at 50.0 µM 91%
inactive: [3]; [15] 55% | [4]; [15] 38% | [6]; [15] 52% | [8]; [15] 39% | [9]; [15] 48%

Cc1cc(N=Nc2ccccc2C)ccc1N
38% (inactive) and 97% (active): [13]; [16]
52% (inactive) and 99% (active): [4]; [16]
active: [3]; at 50.0 µM 91.4% and 88.5% | [4]; at 50.0 µM 93% and 91.7% | [6]; [16] 99% and 96% | [6]; at 50.0 µM 93.5% and 89.3% | [8]; [16] 98% and 96% | [8]; at 50.0 µM 91.1% and 91.5% | [9]; [16] 97% and 99% | [9]; at 50.0 µM 91.5% and 90% | [10]; at 33.0 µM 96% | [10]; at 100.0 µM 99% | [13]; at 50.0 µM 90.8% and 91.9%
inactive: [3]; [15] 34% and 23% | [4]; [15] 46% and 23% | [6]; [15] -4% and 31% | [8]; [15] 41% and 20% | [9]; [15] 12% and 41% | [10]; at 1.2 µM 2% | [10]; at 3.7 µM -7% | [10]; at 11.0 µM 4% | [13]; [15] 32% and 35%
44% (inactive) and 96% (active): [3]; [16]

O=C1C2CCN(CC2)C1CN1CCOCC1 (stereo unspecified)
active: [3]; at 50.0 µM 88.3% | [4]; at 50.0 µM 90.8% | [6]; at 50.0 µM 87.2% | [9]; at 50.0 µM 89.1%
inactive: [3]; [15] 15% | [3]; [16] 22% | [4]; [15] 22% | [4]; [16] -8% | [6]; [15] 3% | [6]; [16] 8% | [8]; [15] 10% | [8]; [16] 11% | [8]; at 50.0 µM 19.2% | [9]; [15] -1% | [9]; [16] 2% | [13]; [15] 10% | [13]; [16] 16%

N#Cc1ccc([Se]c2ccccc2)cc1
active: [3]; [15] 91% | [3]; [16] 96% | [3]; at 50.0 µM 73.9% | [4]; [15] 95% | [4]; [16] 96% | [6]; at 50.0 µM 72.3% | [8]; [16] 73% | [9]; [16] 84% | [9]; at 50.0 µM 77.9% | [13]; [15] 89% | [13]; [16] 97%
inactive: [4]; at 50.0 µM 54.1% | [6]; [15] -1% | [6]; [16] 67% | [8]; [15] 33% | [8]; at 50.0 µM 57% | [9]; [15] 40% | [10]; at 1.2 µM 10% | [10]; at 3.7 µM 13% | [10]; at 11.0 µM 6% | [10]; at 33.0 µM 28% | [10]; at 100.0 µM 63% | [13]; at 50.0 µM 56%
